Read-out in experiment [1]: Tissue Factor, F3 (gene 2152)
Description: BSK_CASM3C_TissueFactor: BioMAP Diversity Plus: CASM3C Assay for Tissue Factor Biomarker Activity (AID 2283052).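 Also: cell surface tissue factor protein level read by ELISA.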 Conditions: primary human coronary artery smooth muscle cells; actives raise or lower the signal.

Read-out in experiment [2]: Interferon-gamma inducible Protein 10 (IP10), CXCL10 (gene 3627)
Kind of experiment: BSK_hDFCGF_IP10: BioMAP Diversity Plus: hDFCGF Assay for Interferon-gamma inducible Protein 10 (IP10) Biomarker Activity (AID 2283053). Conditions: primary human foreskin fibroblasts; actives raise or lower the signal. The gist of the method: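 IP-10 levels, quantified by ELISA, are taken from human foreskin fibroblast cultures 24 h after chemical treatment, with DMSO serving as negative control and baseline for bidirectional analysis.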

Read-out in experiment [3]: Urokinase-type plasminogen activator receptor (uPAR), PLAUR (gene 5329)
Description: BSK_CASM3C_uPAR: BioMAP Diversity Plus: CASM3C Assay for Urokinase-type plasminogen activator receptor (uPAR) Biomarker Activity (AID 2283054).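 Also: cell-surface uPAR protein level quantified by ELISA.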 Conditions: primary human coronary artery smooth muscle cells; actives raise or lower the signal.

Read-out in experiment [4]: Vascular cell adhesion molecule 1 (VCAM1), VCAM1 (gene 7412)
Description: BSK_CASM3C_VCAM1: BioMAP Diversity Plus: CASM3C Assay for Vascular cell adhesion molecule 1 (VCAM1) Biomarker Activity (AID 2283055).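 Also: VCAM-1 protein level quantified by ELISA on the cells.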 Conditions: primary human coronary artery smooth muscle cells; actives raise or lower the signal.

Read-out in experiment [5]: Collagen III, COL3A1 (gene 1281)
Description: BSK_hDFCGF_CollagenIII: BioMAP Diversity Plus: hDFCGF Assay for Collagen III Biomarker Activity (AID 2283056). Conditions: primary human foreskin fibroblasts; actives raise or lower the signal. In a few lines: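 Human foreskin fibroblast primary cultures sampled 24 h after dosing; Collagen III quantified by ELISA. Signal fitted bidirectionally against DMSO baseline.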

Read-out in experiment [6]: Epidermal growth factor receptor (EGFR), EGFR (gene 1956)
Kind of experiment: BSK_hDFCGF_EGFR: BioMAP Diversity Plus: hDFCGF Assay for Epidermal growth factor receptor (EGFR) Biomarker Activity (AID 2283057). Conditions: primary human foreskin fibroblasts; actives raise or lower the signal. In a few lines:
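Measured by ELISA: EGFR levels on primary human foreskin fibroblasts 24 h after chemical treatment, analysed relative to DMSO with bidirectional fitting.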

Read-out in experiment [7]: Interleukin-8 (IL8), CXCL8 (gene 3576)
Kind of experiment: BSK_hDFCGF_IL8: BioMAP Diversity Plus: hDFCGF Assay for Interleukin-8 (IL8) Biomarker Activity (AID 2283058). Conditions: primary human foreskin fibroblasts; actives raise or lower the signal. In a few lines:
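Primary human foreskin fibroblasts (hDFCGF system) dosed with chemical; IL-8 measured by ELISA 24 hours later. Bidirectional curve fitting relative to DMSO baseline; cytotoxicity tracked in parallel cultures by SRB total protein staining.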

Experiment [8] in a line: BSK_hDFCGF_Proliferation: Cell Proliferation Assessment in the BioMAP Diversity Plus: hDFCGF Assay (AID 2283059).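 Also: curves fitted for both rise and fall of signal versus DMSO baseline.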 Conditions: primary human foreskin fibroblasts. The gist of the method: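 Sub-confluent human foreskin fibroblast cultures receive test chemical […]. Relative cell number is quantified by sulforhodamine B staining (0.1%, after 10% TCA fixation) at 560 nm, with bidirectional fitting referenced to DMSO.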

Read-out in experiment [9]: Macrophage colony-stimulating factor (MCSF), CSF1 (gene 1435)
Description: BSK_hDFCGF_MCSF: BioMAP Diversity Plus: hDFCGF Assay for Macrophage colony-stimulating factor (MCSF) Biomarker Activity (AID 2283060). Conditions: primary human foreskin fibroblasts; actives raise or lower the signal. In a few lines:
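Human foreskin fibroblast primary cultures; M-CSF measured by ELISA 24 hours after chemical dosing. Bidirectional fitting relative to DMSO, with overt cytotoxicity tracked by parallel SRB total-protein staining (0.1% SRB, 10% TCA fixation, 560 nm).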

A short description of experiment [10]: BSK_hDFCGF_SRB: Viability Assessment in the BioMAP Diversity Plus: hDFCGF Assay (AID 2283061).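 Also: cells exposed to compound for 24 h before the read.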 Conditions: primary human foreskin fibroblasts. The gist of the method: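 Human foreskin fibroblasts in 96-well plates were treated 24 h. Total protein was measured by 0.1% SRB staining after 10% TCA fixation, read at 560 nm. Data were fitted bidirectionally against DMSO.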

Read-out in experiment [11]: TIMP metallopeptidase inhibitor 1 (TIMP1), TIMP1 (gene 7076)
Kind of experiment: BSK_hDFCGF_TIMP1: BioMAP Diversity Plus: hDFCGF Assay for TIMP metallopeptidase inhibitor 1 (TIMP1) Biomarker Activity (AID 2283062). Conditions: primary human foreskin fibroblasts; actives raise or lower the signal. The gist of the method: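 Human foreskin fibroblast primary cultures dosed for 24 h; secreted/surface TIMP-1 quantified by ELISA. Bidirectional curve fitting against DMSO baseline; cytotoxicity tracked in parallel cultures by SRB total-protein staining.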

Read-out in experiment [12]: Monokine induced gamma interferon (MIG), CXCL9 (gene 4283)
Kind of experiment: BSK_hDFCGF_MIG: BioMAP Diversity Plus: hDFCGF Assay for Monokine induced gamma interferon (MIG) Biomarker Activity (AID 2283063). Conditions: primary human foreskin fibroblasts; actives raise or lower the signal. The gist of the method: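 MIG/CXCL9 measured by ELISA 24 h after dosing primary human skin fibroblasts. Activity fitted in both directions against DMSO controls. Cytotoxicity was checked in parallel cultures by SRB staining read at 560 nm.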

Read-out in experiment [13]: Vascular cell adhesion molecule 1 (VCAM1), VCAM1 (gene 7412)
Description: BSK_hDFCGF_VCAM1: BioMAP Diversity Plus: hDFCGF Assay for Vascular cell adhesion molecule 1 (VCAM1) Biomarker Activity (AID 2283065).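 As to AC50: VCAM-1 protein level quantified by ELISA after 24 h chemical exposure.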 Conditions: primary human foreskin fibroblasts; actives raise or lower the signal. The gist of the method:
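Human foreskin fibroblast primary cells dosed with chemical, VCAM-1 measured by ELISA at 24 h. Bidirectional curve fitting relative to DMSO as negative control/baseline.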

Read-out in experiment [14]: Plasminogen activator inhibitor-1 (PAI1), SERPINE1 (gene 5054)
Description: BSK_hDFCGF_PAI1: BioMAP Diversity Plus: hDFCGF Assay for Plasminogen activator inhibitor-1 (PAI1) Biomarker Activity (AID 2283066). Conditions: primary human foreskin fibroblasts; actives raise or lower the signal. The gist of the method:
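PAI-1 levels, determined by ELISA, served as the endpoint in human foreskin fibroblast cultures exposed to compound for 24 h, with DMSO as baseline.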

Read-out in experiment [15]: Intercellular Adhesion Molecule 1 (ICAM1), ICAM1 (gene 3383)
Kind of experiment: BSK_KF3CT_ICAM1: BioMAP Diversity Plus: KF3CT Assay for Intercellular Adhesion Molecule 1 (ICAM1) Biomarker Activity (AID 2283067). Conditions: primary human keratinocytes with fibroblasts; actives raise or lower the signal. In a few lines: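 Human keratinocyte–foreskin fibroblast co-culture was treated for 24 h. Cell-surface ICAM-1 was quantified by ELISA, fitted bidirectionally relative to DMSO. Cytotoxicity was checked in parallel cultures by SRB total-protein staining.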

Read-out in experiment [16]: Interferon-gamma inducible Protein 10 (IP10), CXCL10 (gene 3627)
Description: BSK_KF3CT_IP10: BioMAP Diversity Plus: KF3CT Assay for Interferon-gamma inducible Protein 10 (IP10) Biomarker Activity (AID 2283068). Conditions: primary human keratinocytes with fibroblasts; actives raise or lower the signal. The gist of the method: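 ELISA read-out of IP-10 after 24 h chemical dosing of human skin primary co-culture (keratinocytes, foreskin fibroblasts). Gain or loss of signal relative to DMSO, bidirectional curve fit.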

Experiment [17] in a line: BSK_KF3CT_SRB: Viability Assessment in the BioMAP Diversity Plus: KF3CT Assay (AID 2283069).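 Also: total protein by sulforhodamine B staining as a cytotoxicity measure; read 24 h after compound addition; fitted for both signal gain and loss against DMSO baseline.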 Conditions: primary human keratinocytes with fibroblasts. The gist of the method:
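Human keratinocyte and foreskin fibroblast co-culture exposed to chemical for 24 h. Total protein measured in parallel cultures by 0.1% sulforhodamine B staining after 10% TCA fixation, read at 560 nm; bidirectional fit relative to DMSO.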

Read-out in experiment [18]: Interleukin-1 alpha (IL1a), IL1A (gene 3552)
Description: BSK_KF3CT_IL1a: BioMAP Diversity Plus: KF3CT Assay for Interleukin-1 alpha (IL1a) Biomarker Activity (AID 2283070). Conditions: primary human keratinocytes with fibroblasts; actives raise or lower the signal. In a few lines: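 Primary human keratinocyte plus foreskin fibroblast co-culture, dosed and measured at 24 h in 96-well plates. IL-1a level quantified by ELISA; bidirectional fit relative to DMSO.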

Read-out in experiment [19]: TIMP metallopeptidase inhibitor 2 (TIMP2), TIMP2 (gene 7077)
Kind of experiment: BSK_KF3CT_TIMP2: BioMAP Diversity Plus: KF3CT Assay for TIMP metallopeptidase inhibitor 2 (TIMP2) Biomarker Activity (AID 2283071). Conditions: primary human keratinocytes with fibroblasts; actives raise or lower the signal. In a few lines: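 Keratinocyte–fibroblast co-culture, 24 h exposure; TIMP-2 ELISA, DMSO-normalised bidirectional fit. Parallel SRB (0.1%, TCA-fixed, 560 nm) total-protein staining gauges cytotoxicity.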

Several values for one entry are separate records, joined by “and”; a condition that tells them apart may be missing. Identical values can stand only once. Some structures have more than one record in an assay (separate samples or runs), and their calls can disagree. Activity calls are given as the source filed them. The calls were made as follows: active = hit-call score of the fitted dose curve at least 0.9, where 1 is the maximum; inactive = score below 0.9.

Turning to `CCCOC(=O)c1ccc(O)cc1`, the result in experiment [1], in experiment [2], in experiment [3], in experiment [4], in experiment [5] and in experiment [6] was inactive. Further, the outcome in experiment [7], in [8], in experiment [9], in [10], in experiment [11] and in [12] was inactive. Moreover, the outcome in experiment [13], in experiment [14], in experiment [15], in experiment [16], in [17] and in experiment [18] was inactive. Besides, the result in [19] was inactive.

A word on the AC50: it is the midpoint of the concentration-response curve, whichever way the signal moves. For the compound `CCN(CC)CCNc1ccc(CNC=O)c2sc3ccc(OC)cc3c(=O)c12`, the AC50 in experiment [1] is 5.33 µM (active); in experiment [2], 15.5 µM (active); in experiment [3], 11.1 µM (active); in [4], 12 µM (active); in experiment [5] it was 16.2 µM (active); in experiment [7], 33.7 µM (active). In addition, the AC50 in experiment [8] is 6.31 µM (active); in experiment [9] it was 12.9 µM (active); in [10] it was 14.6 µM (active); in experiment [11], 13.1 µM (active); in [12] it was 34.2 µM (active); in experiment [13], 32.4 µM (active). Moreover, the AC50 in experiment [14] was 11 µM (active); in [15] it was 31.6 µM (active); in [16] it was 30.8 µM (active); in [17] it was 26.4 µM (active); in [18] it was 22.3 µM (active); in experiment [19], 25 µM (active). Further, in experiment [6], the result was inactive.

Take `FC(F)(I)C(F)(F)C(F)(F)C(F)(F)C(F)(F)C(F)(F)I`: the half-maximal activity concentration (AC50) in experiment [1] is 23.7 µM (active) and 16.2 µM (active) and 30 µM (active); in experiment [2], 5.72 µM (active) [middle of 5 runs]; in [3] it was 23.7 µM (active) [middle of 5 runs]; in [4], 19.8 µM (active) [middle of 5 runs]; in experiment [5], 4.16 µM (active) [middle of 5 runs]; in [7], 7.02 µM (active) [middle of 5 runs]. For the same compound, the AC50 in experiment [8] was 2.06 µM (active) [middle of 5 runs]; in experiment [9], 4.77 µM (active) [middle of 5 runs]; in [10] it was 5.33 µM (active) [middle of 5 runs]; in experiment [12], 6.07 µM (active) [middle of 5 runs]; in experiment [13] it was 3.81 µM (active) [middle of 5 runs]; in experiment [14] it was 5.44 µM (active) [middle of 5 runs]. Also, the AC50 in [15] is 9.2 µM (active) [middle of 5 runs]; in experiment [16], 7.76 µM (active) [middle of 5 runs]; in experiment [17] it was 8.99 µM (active) [middle of 5 runs]; in experiment [18], 7.77 µM (active) [middle of 5 runs]; in experiment [19] it was 13.2 µM (active) [middle of 5 runs]. Moreover, the outcome in experiment [1] and in [6] was inactive.

Turning to `c1ccc2c(c1)Cc1ccccc1-2`, the result in [1], in experiment [2], in experiment [3], in experiment [4], in [5] and in experiment [6] was inactive. Further, the outcome in experiment [7], in experiment [8], in experiment [9], in experiment [10], in [11] and in experiment [12] was inactive. Moreover, the outcome in experiment [13], in experiment [14], in experiment [15], in experiment [16], in experiment [17] and in [18] was inactive. Further, the result in [19] was inactive.

The record behind these values is PubChem BioAssay (EPA / NIEHS).
